Rows were chosen to be rich in hits. Some 7.4% of all compounds tested hit in one or more screens of this group.
M1 agonist: M1 muscarinic receptor agonists, primary screen, CHO-M1 cells, Fluo-4 calcium, agonist mode | Fluo-4 calcium fluorescence; hits give high values | B-score at 10 µM | actives 3% (n = 64,000);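 active = fluorescence rise, raw or as B-score row- and column-corrected plate score, outside the 99.7% band of its plate's samples, either direction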
D1 allo mod: D1 CRE-luciferase signal change, two-sided – cell-based, HEK293 D1, dopamine EC30, D1 allosteric modulator project, primary screen. D(1A) dopamine receptor (Homo sapiens), P21728. dopamine EC30 potentiation; actives deviate in either direction. B-score at 10 µM. actives 5.9% (n = 58,000). AID 641, 2007;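 active = luminescence count or its row- and column-corrected plate score outside the 99.7% band of the plate's sample wells, on either side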
DAT uptake mod: changed hDAT dopamine uptake under cocaine IC80, either direction, primary screen, cocaine antagonist project, cell-based, LLC-PK1 hDAT, [14C]-dopamine uptake, MLSMR. LLC-PK1 hDAT cells, [14C]-dopamine uptake with cocaine IC80; actives deviate in either direction. Sodium-dependent dopamine transporter (Homo sapiens), Q01959. B-score at 10 µM. AID 449768, 2010. actives 1.3% (n = 110,000);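 active = Z score or B-score, a plate-position-corrected score, falls beyond the plate's 99.7% confidence bounds, in either direction; inactive = both scores lie inside the 99.7% bounds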;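 also: scored against the spread of the other compound wells on the same plate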
FXIIa inh mix: human factor XIIa inhibitors, primary screen, biochemical, pooled compound mixtures, fluorogenic substrate. Coagulation factor XII (Homo sapiens), P00748. purified FXIIa. inhibition, % at 5 µM. actives 0.2% (n = 62,000);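 also: 0% = enzyme without compound and 100% = no enzyme blank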
M1 antagonist: antagonists of rat M1 muscarinic receptor; CHO-M1 cells, Fluo-4 calcium, ACh EC80 antagonist mode; hits give low values; B-score at 10 µM; actives 3.4% (n = 64,000); AID 628, 2007;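 active = calcium fluorescence response, raw or row-and-column corrected B-score, differing from the plate sample mean either way at a set confidence level, mostly lower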
FXIa inh mix: FXIa protease inhibitors in compound pools, primary screen, biochemical, 10-compound mixtures; Coagulation factor XI (Homo sapiens), P03951; purified FXIa, fluorogenic substrate, pooled mixtures; inhibition, % at 5 µM; actives 0.19% (n = 62,000); AID 680, 2007;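 also: each value is inhibition by a whole ten-compound pool holding the compound; 0% = enzyme with no mixture and 100% = wells lacking enzyme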
Target sequence (P03951 19-387 limits assumed): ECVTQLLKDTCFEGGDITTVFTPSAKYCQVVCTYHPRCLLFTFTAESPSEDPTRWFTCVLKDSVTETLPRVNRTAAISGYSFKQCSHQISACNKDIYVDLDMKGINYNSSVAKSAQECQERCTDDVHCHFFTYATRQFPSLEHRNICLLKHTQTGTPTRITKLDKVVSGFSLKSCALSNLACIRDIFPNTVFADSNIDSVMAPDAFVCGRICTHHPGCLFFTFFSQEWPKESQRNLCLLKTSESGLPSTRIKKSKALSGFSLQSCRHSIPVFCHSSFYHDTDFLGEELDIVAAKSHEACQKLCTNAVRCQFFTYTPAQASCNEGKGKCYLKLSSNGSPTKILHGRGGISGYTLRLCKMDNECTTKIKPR
Target sequence (P03951 388-625 limits assumed): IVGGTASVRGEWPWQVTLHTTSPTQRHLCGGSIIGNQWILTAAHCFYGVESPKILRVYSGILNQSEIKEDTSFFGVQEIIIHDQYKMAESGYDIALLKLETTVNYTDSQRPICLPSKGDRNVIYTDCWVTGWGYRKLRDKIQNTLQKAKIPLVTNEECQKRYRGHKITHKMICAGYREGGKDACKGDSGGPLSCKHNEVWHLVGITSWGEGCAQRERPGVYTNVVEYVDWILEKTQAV
The depositor's hits bear a star; nt = not tested or not shown. Rule as the data show it, unless noted: active = inhibition above about 20% (passing the limit was not always enough); inactive = the rest.

SMILES | M1 agonist | D1 allo mod | DAT uptake mod | FXIIa inh mix | M1 antagonist | FXIa inh mix
CCSc1nc2sc3c(c2c(=O)n1C1CCCCC1)CCN(C)C3 | -0.89 | nt | nt | nt | -2.3* | nt
Cc1ccc(S(=O)(=O)NC(=O)c2cc(C)n(CCCN3CCOCC3)c2C)cc1 | -0.012 | -2.4* | nt | -21 | 0.15 | 7
Cn1c(=O)c2c(nc(Br)n2CCc2ccccc2)n(C)c1=O | -0.14 | -3.8* | -0.31 | 2 | -0.75 | -3
Cc1ccccc1-c1nc(S(=O)(=O)c2ccc(Cl)cc2)c(NCCN2CCOCC2)o1 | nt | nt | 1.9* | nt | nt | nt
CCOC(=O)c1oc2ccccc2c1NC(=O)c1ccc(Cl)s1 | nt | nt | -2.4* | nt | nt | nt
O=c1[nH]cnc2c1oc1ccccc12 | -0.25 | 0.051 | 2.1 | 8 | 0.91 | 4
COc1ccc2cc(C3(C)NC(=O)NC3=O)ccc2c1 (stereo not given) | 0.37 | -0.79 | -0.001 | 6 | 2.4* | 3
CC(=O)Nc1cccc(NC(=O)c2cc3ccccc3o2)c1 | 3.9 | nt | 0.41 | -15 | -0.27 | 0
COc1cc2c(CCNC(C)=O)c[nH]c2cc1O | nt | nt | -0.097 | nt | nt | nt
COC(=O)c1cc(=O)n(-c2ccccc2)c(=Nc2ccccc2)s1 | nt | nt | 0.22 | nt | nt | nt
Cc1ccc(C(=O)CSc2nnnn2C(C)C)c(C)c1 | nt | nt | 1.1 | nt | nt | nt
CCNc1nc(NC(C)C)nc(OCCOC(=O)Nc2ccccc2)n1 | nt | nt | 3.6* | nt | nt | nt
Cc1ccc(C)c(N2CCN(C(=O)c3ccc(NS(=O)(=O)c4c(C)noc4C)cc3)CC2)c1 | 0.09 | -0.84 | 1.7 | -9 | 2.2* | -1
Cc1oc(-c2ccccc2Cl)nc1Cn1cccc1C1=NC(c2ccccc2)CO1 (stereo not given) | nt | nt | -0.38 | nt | nt | nt
Nc1nnc(SCC(=O)Nc2cc(C(F)(F)F)ccc2N2CCOCC2)s1 | nt | nt | -1.4 | nt | nt | nt
CCn1c(SCC(=O)N2c3ccccc3CC2C)nnc1-c1ccco1 (stereo not given) | nt | nt | 2.2 | nt | nt | nt
CCCSc1nc(N2CCCC2)c2c(c1C#N)CC(C)(C)OC2 | -1.2 | nt | 0.48 | nt | -0.53 | nt
CCc1nnc(NC(=O)c2ccc(S(=O)(=O)N3CCN(Cc4ccccc4)CC3)cc2)s1 | -0.97 | -0.35 | 0.28 | 2 | -0.28 | 3
CCOC(=O)c1cc2ccccc2n1CCN(CC)CC | nt | nt | 0.01 | nt | nt | nt
CN(C)CCNC(=O)c1cc2ccccc2oc1=O | 1.6 | nt | -0.9 | 21* | -0.026 | 3
CCCCOc1ccc(-c2nnn(CC(=O)Nc3ncc(CC(=O)OCC)s3)n2)cc1 | -1 | -0.85 | -0.62 | 1 | 2.5* | 7
COc1ccc(-c2nc(SC)n(C(=O)c3ccco3)n2)cc1 | 0.16 | -0.097 | -0.46 | 4 | -0.022 | 24*
CCOC(=O)c1ccc(S(=O)(=O)n2c(CN3CCCCC3)nc3ccccc32)cc1 | 0.28 | 2.1 | 0.24 | 6 | -0.46 | 2
Cc1ccc(NC(=O)c2ccccc2)s1 | 0.56 | -5.2* | 0.24 | 7 | -0.2 | 5
Fc1ccc(Br)cc1C1C=C(c2ccc(Br)s2)Nc2ncnn21 (stereo not given) | 20* | 0.86 | 0.043 | 15 | -0.37 | -1
SMILES | M1 agonist | D1 allo mod | DAT uptake mod | FXIIa inh mix | M1 antagonist | FXIa inh mix
CC1=C(C(=O)OCCOc2ccccc2)C(c2ccc(C)o2)C2=C(CC(C)(C)CC2=O)N1 (stereo not given) | -0.74 | 0.17 | 3.7* | 3 | -0.99 | 1
Fc1ccc(-c2nnc(-c3ccc(Cl)cc3Cl)o2)cc1 | -0.31 | -2.9* | -0.19 | 2 | 1.5 | 8
CCOc1ccc(NC(=O)c2ccc3nccnc3c2)cc1 | nt | nt | 1.7 | nt | nt | nt
COC(=O)c1[nH]c2ccc(C)cc2c1NC(=O)CN1CCN(C(=O)c2ccccc2)CC1 | 0.66 | -0.083 | 2.7* | -17 | -0.12 | 9
Nn1c(Nc2ccccc2)nc2sc3c(c2c1=O)CCC3 | -0.72 | -0.83 | 3.7* | 5 | 0.013 | 7
CCOC(=O)c1ccc(N2C(=O)CC(SCC(N)C(=O)OCC)C2=O)cc1 (stereo not given) | 0.29 | -0.35 | 0.4 | 0 | 0.25 | -1
CCOC(=O)c1ccc(Nc2ncnc3nc[nH]c23)cc1 | 0.01 | -5.9* | -0.09 | -14 | -0.066 | 3
COC(=O)c1ccc(-c2ncc(-c3cccc4ccccc34)o2)cc1 | nt | nt | 3* | nt | nt | nt
COCCN1C(=O)C(O)=C(C(=O)c2ccco2)C1c1cccc(Oc2ccccc2)c1 (stereo not given) | -0.63 | 0.018 | 0.016 | -18 | 0.38 | -10
COc1ccccc1NC(=O)NCCCl | nt | nt | -2.4* | nt | nt | nt
COc1ccc(S(=O)(=O)NC(CC(=O)NCc2ccco2)c2ccco2)cc1 (stereo not given) | 0.51 | 0.61 | 0.06 | 5 | 0.19 | -8
Cn1c(-c2ccc(F)cc2)cnc1NCc1ccccc1 | 0.16 | -3.4* | 1.4 | 7 | -0.79 | 1
C=C1C(=O)[C@@]23[C@H](O)C[C@@H]4C(C)(C)CC[C@H](O)[C@]4(C)[C@@H]2C[C@H](O)[C@@H]1[C@H]3O | nt | nt | -4.8* | nt | nt | nt
CC(C)c1ccc2oc(-c3ccc(N)cc3)nc2c1 | -0.24 | -6* | 0.57 | 3 | -0.012 | 9
COc1ccc(NC(=O)CSc2c(C)n[nH]c2C)cc1 | nt | nt | -1.4 | nt | nt | nt
O=C(COc1ccc2ccccc2c1)NCCNC(=O)COc1ccc2ccccc2c1 | nt | nt | 0.036 | nt | nt | nt
CCn1cc(C(=O)NCc2cccs2)c(=O)c2ccc(C)nc21 | 0.27 | 1.3 | 2.9* | -13 | 0.2 | 11
CC(=O)CSc1nnc(-c2ccncc2)n1C | nt | nt | 0.41 | nt | nt | nt
O=S(=O)(Nc1cccnc1)c1cccs1 | 0.068 | 0.041 | 0.79 | 5 | 2.4* | 45*
Cc1cc(NC(=O)c2ccccc2)sc1C | 0.0038 | -2.9* | 0.079 | 5 | -0.006 | 10
Cc1cc(C(=O)Nc2ccccn2)cs1 | 0.58 | -3.8* | 0.8 | -18 | 0.53 | 5
CC1(C)Oc2ccc3ccc(=O)oc3c2/C(=C/Nc2ccccn2)C1=O | -0.53 | -3.6* | 0.27 | 8 | -0.46 | 4
O=C(C1CC1)N1CCN=C1SCc1cccc(C(F)(F)F)c1 | 0.053 | 0.6 | 0.81 | -1 | 0.36 | 11
Cc1cccc(Nc2nnc(-c3ccc(C(=O)N4C[C@H]5C[C@H](C4)c4cccc(=O)n4C5)cc3)c3ccccc23)c1 | nt | nt | 1.8* | nt | nt | nt
Cc1cccc2cc(-c3nc4c(C)cccn4c3NCc3ccco3)c(=O)[nH]c12 | nt | nt | 0.18 | nt | nt | nt
O=C(CNC(=O)c1ccccc1F)OC(C(=O)Nc1cc(C(F)(F)F)ccc1Cl)c1ccccc1 (stereo not given) | nt | nt | 0.085 | nt | nt | nt
CCOC(=O)N1CCN(C(=O)CN(c2cccc(C(F)(F)F)c2)S(C)(=O)=O)CC1 | -0.35 | 1.6 | -8.7* | 0 | -0.57 | -9
CN(c1ccc(C(=O)NC2CC3CCC2C3)cc1)S(C)(=O)=O (stereo not given) | nt | nt | -0.76 | nt | nt | nt
CC(=NC1CCCCC1)C1=C(O)c2ccccc2C1=O | -0.021 | -0.47 | 2* | nt | -0.18 | nt

From PubChem
